The text below walks through data of the supplement of paper PMC10646978.

Common to all, as to details: modulator concentration 10 µM
In assay [1] the test system is RAW-Dual (murine macrophage reporter line). The experiment in a line: NF-kB reporter (SEAP) activity fold change vs agonist alone; higher = enhanced NF-kB activity. A digest of the protocol:
(§1)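 Overnight stimulation with a PRR agonist followed pre-incubation for 1 hour at 37 °C with compound at 10 μM final. This was done in RAW-Dual murine macrophage reporter cells seeded at 50 000 per well in 384-well plates. NF-κB (SEAP, QUANTI-Blue absorbance at 620 nm) and IRF (Lucia luciferase, QUANTI-Luc luminescence) were read from the supernatant. Each reporter's fold change relative to the mean agonist-only control on the same plate was averaged over replicate plates.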

The test system is the same in assay [2]. The experiment in a line: IRF reporter (Lucia luciferase) activity fold change vs agonist alone; higher = enhanced IRF activity. In a few lines:
as §1

For assay [3] the test system is unchanged. The experiment in a line: viability score (confluency relative to resting cells, overnight) (fraction); higher = more viable, active = viable (0.7 or more). A digest of the protocol:
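Two confluency masks, generated with IncuCyte software over all imaged wells, were applied to IncuCyte images of RAW-Dual macrophages. The cells, in 384-well plates, had been exposed overnight to 10 μM final compound. The viability score is confluency as a fraction of resting cells, and a compound met the cutoff only with both masks above 70% of resting cells.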

Setting [4] is: agonist: CpG ODN 1826 0.5 ug/mL.

± gives the standard deviation.

As for `COc1ccc(CN(CCN(C)C)c2ccccn2)cc1.O=C(O)C=CC(=O)O`, the NF-kB reporter turned out to be 0.857 ± 0.065 in assay [1] (setting [4]), 0.954 ± 0.051 in assay [1] (agonist: LPS 0.1 ug/mL) and 1.01 ± 0.021 in assay [1] (agonist: MPLA […]). Also, the figures for the IRF reporter in assay [2] (agonist: 3'3'-cGAMP 10 ug/mL), in assay [2] (agonist: LPS 0.1 ug/mL) and in assay [2] (agonist: MPLA […]) were 0.982 ± 0.054, 0.915 ± 0.097 and 0.897 ± 0.07, respectively. Besides, the viability score in assay [3] was 1 (active).

Regarding `O=C(CN(c1cc(Cl)cc(Cl)c1)S(=O)(=O)c1ccccc1)N1CCCCCC1`, the NF-kB reporter in assay [1] (setting [4]) worked out at 1.06 ± 0.13; in assay [1] (agonist: LPS 0.1 ug/mL) it was 1.13 ± 0.1; in assay [1] (agonist: MPLA […]), 1.13 ± 0.068. Further, the IRF reporter in assay [2] (agonist: 3'3'-cGAMP 10 ug/mL) was determined as 0.943 ± 0.14; in assay [2] (agonist: LPS 0.1 ug/mL), 0.991 ± 0.062; in assay [2] (agonist: MPLA […]), 0.875 ± 0.057. Further, the viability score in assay [3] was 0.996 (active).

For the compound `O=S(=O)(c1ccc(-n2cccn2)cc1)N1CC(n2cc(C3CC3)nn2)C1`, the NF-kB reporter is 1.01 ± 0.068 in assay [1] (setting [4]), 1.11 ± 0.1 in assay [1] (agonist: LPS 0.1 ug/mL) and 0.939 ± 0.066 in assay [1] (agonist: MPLA […]). Besides, the IRF reporter in assay [2] (agonist: 3'3'-cGAMP 10 ug/mL) is 0.966 ± 0.076; in assay [2] (agonist: LPS 0.1 ug/mL) it was 1.21 ± 0.077; in assay [2] (agonist: MPLA […]), 0.999 ± 0.085. The viability score in assay [3] was 0.993 (active).

As to `Cc1cc(C(O)CCNC(=O)COc2cccc3c2OC(C)(C)C3)c(C)o1` (stereo not drawn), the NF-kB reporter in assay [1] (setting [4]) came to 1.04 ± 0.099; in assay [1] (agonist: LPS 0.1 ug/mL), 1.01 ± 0.15; in assay [1] (agonist: MPLA […]), 1.01 ± 0.055. In addition, the IRF reporter in assay [2] (agonist: 3'3'-cGAMP 10 ug/mL) is 0.883 ± 0.038; in assay [2] (agonist: LPS 0.1 ug/mL), 0.992 ± 0.051; in assay [2] (agonist: MPLA […]), 0.94 ± 0.13. Also, the viability score in assay [3] is 1 (active).

On to `CCN(CC)c1ccc(C=Nn2nnnc2N)c(O)c1`, for which the NF-kB reporter in assay [1] (setting [4]) came to 1.01 ± 0.078; in assay [1] (agonist: LPS 0.1 ug/mL) it was 0.869 ± 0.1; in assay [1] (agonist: MPLA […]), 1.13 ± 0.11. In addition, the IRF reporter stood at 0.942 ± 0.039 in assay [2] (agonist: 3'3'-cGAMP 10 ug/mL), 1.06 ± 0.13 in assay [2] (agonist: LPS 0.1 ug/mL) and 1.44 ± 0.29 in assay [2] (agonist: MPLA […]). In addition, the viability score in assay [3] is 0.955 (active).

As for `Cc1cc(Nc2cc(CN3CCOCC3)c3nc(C)c(Cc4ccc(Cl)cc4F)n3n2)[nH]n1`, the NF-kB reporter stood at 2.15 ± 0.29 in assay [1] (setting [4]), 1.46 ± 0.39 in assay [1] (agonist: LPS 0.1 ug/mL) and 1.59 ± 0.13 in assay [1] (agonist: MPLA […]). Moreover, the IRF reporter was determined as 0.291 ± 0.025 in assay [2] (agonist: 3'3'-cGAMP 10 ug/mL), 0.884 ± 0.16 in assay [2] (agonist: LPS 0.1 ug/mL) and 2.72 ± 0.31 in assay [2] (agonist: MPLA […]). Further, the viability score in assay [3] is 0.0653 (inactive).

In the case of `COc1cccc(O)c1O`, the values for the NF-kB reporter in assay [1] (setting [4]), in assay [1] (agonist: LPS 0.1 ug/mL) and in assay [1] (agonist: MPLA […]) were 1.72 ± 0.1, 0.627 ± 0.083 and 0.321 ± 0.013, respectively. In addition, the IRF reporter in assay [2] (agonist: 3'3'-cGAMP 10 ug/mL) is 0.479 ± 0.022; in assay [2] (agonist: LPS 0.1 ug/mL) it was 0.422 ± 0.03; in assay [2] (agonist: MPLA […]) it was 0.0889 ± 0.013. For the same compound, the viability score in assay [3] is 0.935 (active).

`CC(C)NCC(O)c1ccc(NS(C)(=O)=O)cc1.Cl` (stereo not drawn): the NF-kB reporter in assay [1] (setting [4]) amounted to 0.99 ± 0.098; in assay [1] (agonist: LPS 0.1 ug/mL) it was 1.02 ± 0.057; in assay [1] (agonist: MPLA […]) it was 1 ± 0.043. The IRF reporter was determined as 1.01 ± 0.056 in assay [2] (agonist: 3'3'-cGAMP 10 ug/mL), 0.978 ± 0.082 in assay [2] (agonist: LPS 0.1 ug/mL) and 0.99 ± 0.09 in assay [2] (agonist: MPLA […]). Besides, the viability score in assay [3] is 1 (active).

In the case of `Cc1cc(Cl)ccc1OCCCC(=O)NO`, the NF-kB reporter in assay [1] (setting [4]) stood at 0.745 ± 0.091; in assay [1] (agonist: LPS 0.1 ug/mL) it was 0.794 ± 0.039; in assay [1] (agonist: MPLA […]), 1.19 ± 0.028. In addition, the IRF reporter in assay [2] (agonist: 3'3'-cGAMP 10 ug/mL) is 0.234 ± 0.014; in assay [2] (agonist: LPS 0.1 ug/mL), 0.449 ± 0.084; in assay [2] (agonist: MPLA […]), 0.553 ± 0.12. In addition, in assay [3], the viability score is 0.986 (active).

Turning to `CCN1CCN(Cc2c(O)ccc3c2OC(=Cc2ccc(C)cc2)C3=O)CC1`, the NF-kB reporter in assay [1] (setting [4]) worked out at 1.05 ± 0.078; in assay [1] (agonist: LPS 0.1 ug/mL), 1.03 ± 0.14; in assay [1] (agonist: MPLA […]), 1.2 ± 0.028. Moreover, the IRF reporter in assay [2] (agonist: 3'3'-cGAMP 10 ug/mL) was found to be 0.945 ± 0.058; in assay [2] (agonist: LPS 0.1 ug/mL), 0.967 ± 0.12; in assay [2] (agonist: MPLA […]), 1.06 ± 0.13. In assay [3], the viability score is 0.995 (active).

For the compound `COCCn1c(C)cc(C(=O)CSc2ncnc3sc4c(c23)CCC4)c1C`, the NF-kB reporter amounted to 0.991 ± 0.067 in assay [1] (setting [4]), 1.11 ± 0.12 in assay [1] (agonist: LPS 0.1 ug/mL) and 1.02 ± 0.079 in assay [1] (agonist: MPLA […]). For the same compound, the results for the IRF reporter in assay [2] (agonist: 3'3'-cGAMP 10 ug/mL), in assay [2] (agonist: LPS 0.1 ug/mL) and in assay [2] (agonist: MPLA […]) were 1.04 ± 0.036, 1.43 ± 0.12 and 1.16 ± 0.12, respectively. Also, the viability score in assay [3] is 0.994 (active).

Consider `O=S(=O)(NCCn1ccn2nccc12)c1ccccc1Br`, for which the NF-kB reporter worked out at 0.86 ± 0.053 in assay [1] (setting [4]), 0.904 ± 0.091 in assay [1] (agonist: LPS 0.1 ug/mL) and 1.02 ± 0.065 in assay [1] (agonist: MPLA […]). Moreover, the results for the IRF reporter in assay [2] (agonist: 3'3'-cGAMP 10 ug/mL), in assay [2] (agonist: LPS 0.1 ug/mL) and in assay [2] (agonist: MPLA […]) were 0.989 ± 0.049, 1.14 ± 0.18 and 1.23 ± 0.34, respectively. Also, the viability score in assay [3] is 0.983 (active).

For `Cc1cc(=O)n2c(-c3cccc(NC(=O)C4CCCO4)c3)csc2n1` (stereo not drawn), the NF-kB reporter in assay [1] (setting [4]) was 1.25 ± 0.072; in assay [1] (agonist: LPS 0.1 ug/mL) it was 1.04 ± 0.089; in assay [1] (agonist: MPLA […]), 1.01 ± 0.037. Moreover, the IRF reporter in assay [2] (agonist: 3'3'-cGAMP 10 ug/mL) amounted to 0.973 ± 0.093; in assay [2] (agonist: LPS 0.1 ug/mL), 1.04 ± 0.11; in assay [2] (agonist: MPLA […]), 0.936 ± 0.18. Besides, in assay [3], the viability score is 0.999 (active).

Take `Cc1ccc(Sc2ccccc2N2CCNCC2)c(C)c1`: the NF-kB reporter was 0.415 ± 0.1 in assay [1] (setting [4]), 1.22 ± 0.065 in assay [1] (agonist: LPS 0.1 ug/mL) and 2.11 ± 0.33 in assay [1] (agonist: MPLA […]). The IRF reporter was 0.462 ± 0.015 in assay [2] (agonist: 3'3'-cGAMP 10 ug/mL), 2.25 ± 0.3 in assay [2] (agonist: LPS 0.1 ug/mL) and 2.42 ± 0.23 in assay [2] (agonist: MPLA […]). Moreover, the viability score in assay [3] is 0.622 (inactive).
